Experimental data reported in PMC7862700, “An all-to-all approach to the identification of sequence-specific readers for epigenetic DNA modifications on cytosine”.

How the values were obtained:
Test in all cases: DAPPL (digital affinity profiling via proximity ligation, sequencing); 10 mM Tris-HCl pH 7.5, 50 mM NaCl, 1 mM DTT, 4% glycerol, room temperature, 30 min; GST-TFs on glutathione beads, 16-mer random dsDNA library, 0.1% formaldehyde crosslink after washing; high values mean tight binding
Conditions in all cases: protein: recombinant; tags: N-terminal GST; dsDNA, one strand shown
ELK1 = target: T1, ELK1 (Homo sapiens, UniProt P19419 1-428)
T1 sequence: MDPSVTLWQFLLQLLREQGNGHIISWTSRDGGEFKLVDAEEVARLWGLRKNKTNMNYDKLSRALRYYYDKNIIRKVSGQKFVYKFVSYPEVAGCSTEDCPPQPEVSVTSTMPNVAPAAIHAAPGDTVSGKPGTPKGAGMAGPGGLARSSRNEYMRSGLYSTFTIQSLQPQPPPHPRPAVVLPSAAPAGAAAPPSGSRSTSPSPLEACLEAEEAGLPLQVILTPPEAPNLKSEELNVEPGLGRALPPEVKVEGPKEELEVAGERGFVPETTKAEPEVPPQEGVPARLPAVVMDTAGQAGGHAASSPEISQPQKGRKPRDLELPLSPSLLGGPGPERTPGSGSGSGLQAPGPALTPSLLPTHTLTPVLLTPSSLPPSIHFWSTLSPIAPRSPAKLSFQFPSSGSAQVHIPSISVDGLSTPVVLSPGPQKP
Method in brief: (§1)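 Sequencing on an Illumina NextSeq500 followed washing, crosslinking with 0.1% formaldehyde, proximity ligation (BsaI/T4 ligase, 1 h, 37 °C) and PCR amplification of pools that had been incubated for 30 min at room temperature with 200 nmole of a random double-stranded 16-mer DNA library in Tris/NaCl/DTT/glycerol buffer. Each pool held DNA-barcoded human transcription factors, expressed in yeast as GST fusions and captured on glutathione beads, plus a tag-only sample. Binding signal is a hexamer's read frequency for a factor divided by its frequency in the tag-only sample.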

FEV = target: T2, FEV (Homo sapiens, UniProt Q99581 1-238)
T2 sequence: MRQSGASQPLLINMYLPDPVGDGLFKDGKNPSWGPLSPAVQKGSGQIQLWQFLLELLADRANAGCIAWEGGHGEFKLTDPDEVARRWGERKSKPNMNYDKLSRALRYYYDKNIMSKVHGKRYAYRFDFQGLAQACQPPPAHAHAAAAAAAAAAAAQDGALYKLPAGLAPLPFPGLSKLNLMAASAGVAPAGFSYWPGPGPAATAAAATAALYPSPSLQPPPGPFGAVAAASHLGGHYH
Method in brief: as §1

ETV2 = target: T3, ETV2 (Homo sapiens, UniProt O00321 1-342)
T3 sequence: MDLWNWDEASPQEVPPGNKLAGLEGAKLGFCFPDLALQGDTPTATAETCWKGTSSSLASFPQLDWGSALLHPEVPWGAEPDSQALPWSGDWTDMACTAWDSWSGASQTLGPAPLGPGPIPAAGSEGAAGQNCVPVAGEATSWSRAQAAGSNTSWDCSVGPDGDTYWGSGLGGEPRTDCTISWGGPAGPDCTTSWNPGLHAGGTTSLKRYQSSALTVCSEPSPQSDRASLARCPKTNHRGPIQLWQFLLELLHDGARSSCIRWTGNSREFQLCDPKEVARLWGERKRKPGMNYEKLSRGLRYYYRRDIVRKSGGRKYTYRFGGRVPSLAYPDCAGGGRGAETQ
Method in brief: as §1

ELF1 = ELF1 (Homo sapiens, UniProt P32519 1-619)
ELF1, sequence (P32519 whole entry): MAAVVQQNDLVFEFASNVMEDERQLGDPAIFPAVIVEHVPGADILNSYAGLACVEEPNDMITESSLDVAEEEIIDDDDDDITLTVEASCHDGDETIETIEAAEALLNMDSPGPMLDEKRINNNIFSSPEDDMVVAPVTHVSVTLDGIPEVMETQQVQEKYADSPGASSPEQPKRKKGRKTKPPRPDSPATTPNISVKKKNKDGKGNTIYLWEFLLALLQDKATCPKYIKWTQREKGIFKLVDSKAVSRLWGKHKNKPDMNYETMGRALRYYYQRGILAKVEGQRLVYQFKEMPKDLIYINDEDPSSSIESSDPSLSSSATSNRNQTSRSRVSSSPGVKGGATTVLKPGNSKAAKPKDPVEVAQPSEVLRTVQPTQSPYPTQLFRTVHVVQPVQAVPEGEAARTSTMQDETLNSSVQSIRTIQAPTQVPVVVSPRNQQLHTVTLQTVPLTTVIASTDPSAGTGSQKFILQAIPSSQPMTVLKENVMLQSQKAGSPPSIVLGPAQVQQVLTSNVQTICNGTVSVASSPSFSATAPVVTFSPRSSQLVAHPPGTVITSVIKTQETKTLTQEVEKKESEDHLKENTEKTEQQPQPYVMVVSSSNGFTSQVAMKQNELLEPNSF
Method in brief: as §1

EHF = target: T4, EHF (Homo sapiens, UniProt Q9NZC4 1-300)
T4 sequence: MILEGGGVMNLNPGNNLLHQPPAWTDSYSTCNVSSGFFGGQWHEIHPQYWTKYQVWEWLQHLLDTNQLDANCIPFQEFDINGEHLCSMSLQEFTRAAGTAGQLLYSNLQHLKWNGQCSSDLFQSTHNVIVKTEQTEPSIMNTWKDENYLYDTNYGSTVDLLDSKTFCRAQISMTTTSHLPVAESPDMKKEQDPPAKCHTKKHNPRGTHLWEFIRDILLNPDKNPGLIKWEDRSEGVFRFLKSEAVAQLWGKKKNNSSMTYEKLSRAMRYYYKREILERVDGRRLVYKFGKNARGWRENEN
Method in brief: as §1

SPIB = SPIB (Homo sapiens, UniProt Q01892 1-262)
SPIB, sequence (Q01892 whole entry): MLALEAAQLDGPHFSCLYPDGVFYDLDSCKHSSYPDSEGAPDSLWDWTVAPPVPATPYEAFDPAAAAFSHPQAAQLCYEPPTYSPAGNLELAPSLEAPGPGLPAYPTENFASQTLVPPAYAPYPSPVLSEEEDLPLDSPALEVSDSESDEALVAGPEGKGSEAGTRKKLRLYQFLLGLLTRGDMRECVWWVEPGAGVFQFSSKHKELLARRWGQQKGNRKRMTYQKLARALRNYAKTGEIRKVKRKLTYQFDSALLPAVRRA
Method in brief: as §1

ELK3 = target: T5, ELK3 (Homo sapiens, UniProt P41970 1-407)
T5 sequence: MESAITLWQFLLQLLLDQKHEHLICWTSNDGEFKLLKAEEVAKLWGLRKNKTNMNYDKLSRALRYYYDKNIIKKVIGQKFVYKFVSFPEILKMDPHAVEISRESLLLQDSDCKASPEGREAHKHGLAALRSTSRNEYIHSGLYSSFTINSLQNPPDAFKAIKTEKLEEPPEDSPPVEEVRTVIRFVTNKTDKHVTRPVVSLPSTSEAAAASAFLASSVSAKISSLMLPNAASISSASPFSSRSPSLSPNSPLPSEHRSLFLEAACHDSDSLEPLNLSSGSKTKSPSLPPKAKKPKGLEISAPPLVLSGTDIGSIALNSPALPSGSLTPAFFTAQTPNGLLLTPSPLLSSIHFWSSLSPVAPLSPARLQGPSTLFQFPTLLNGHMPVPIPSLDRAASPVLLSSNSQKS
Method in brief: as §1

ELK4 = target: T6, ELK4 (Homo sapiens, UniProt P28324-2 1-405)
T6 sequence: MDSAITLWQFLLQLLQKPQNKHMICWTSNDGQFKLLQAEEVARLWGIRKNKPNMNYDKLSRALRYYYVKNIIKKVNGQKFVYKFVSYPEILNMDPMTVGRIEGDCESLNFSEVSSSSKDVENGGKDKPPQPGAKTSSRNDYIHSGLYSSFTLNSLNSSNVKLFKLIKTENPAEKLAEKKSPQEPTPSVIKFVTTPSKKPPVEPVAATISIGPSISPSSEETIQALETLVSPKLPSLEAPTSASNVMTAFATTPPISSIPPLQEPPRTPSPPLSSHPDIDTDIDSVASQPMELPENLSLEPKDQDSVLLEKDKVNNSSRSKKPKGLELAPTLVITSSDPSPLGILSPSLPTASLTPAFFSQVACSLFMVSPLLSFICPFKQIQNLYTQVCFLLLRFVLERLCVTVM
Method in brief: as §1

ETV1 = ETV1 (Homo sapiens, UniProt P50549 1-477)
ETV1, sequence (P50549 whole entry): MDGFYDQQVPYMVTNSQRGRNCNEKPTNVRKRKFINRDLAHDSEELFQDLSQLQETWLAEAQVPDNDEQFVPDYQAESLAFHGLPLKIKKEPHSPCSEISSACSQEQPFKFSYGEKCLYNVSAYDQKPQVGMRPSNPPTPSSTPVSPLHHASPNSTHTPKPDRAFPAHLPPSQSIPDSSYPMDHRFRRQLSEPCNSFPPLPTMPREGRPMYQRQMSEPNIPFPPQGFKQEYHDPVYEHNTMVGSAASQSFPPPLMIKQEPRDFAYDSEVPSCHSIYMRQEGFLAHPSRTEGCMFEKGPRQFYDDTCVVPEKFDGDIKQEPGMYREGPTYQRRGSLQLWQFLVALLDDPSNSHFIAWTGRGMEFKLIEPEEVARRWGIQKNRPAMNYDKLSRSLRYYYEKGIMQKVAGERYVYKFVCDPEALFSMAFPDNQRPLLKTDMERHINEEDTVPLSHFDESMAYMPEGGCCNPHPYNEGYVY
Method in brief: as §1

ETV3L = target: T7, ETV3L (Homo sapiens, UniProt Q6ZN32 1-361)
T7 sequence: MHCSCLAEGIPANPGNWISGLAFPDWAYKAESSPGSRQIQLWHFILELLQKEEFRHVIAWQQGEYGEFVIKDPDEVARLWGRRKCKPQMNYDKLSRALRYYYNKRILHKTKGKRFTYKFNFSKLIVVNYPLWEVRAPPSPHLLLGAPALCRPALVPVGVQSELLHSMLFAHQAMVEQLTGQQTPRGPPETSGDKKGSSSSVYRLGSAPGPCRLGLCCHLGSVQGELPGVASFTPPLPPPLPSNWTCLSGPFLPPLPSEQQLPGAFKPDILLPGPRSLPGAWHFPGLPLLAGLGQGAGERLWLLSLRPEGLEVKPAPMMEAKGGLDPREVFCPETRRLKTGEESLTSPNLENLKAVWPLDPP
Method in brief: as §1

ETS2 = target: T8, ETS2 (Homo sapiens, UniProt P15036 1-469)
T8 sequence: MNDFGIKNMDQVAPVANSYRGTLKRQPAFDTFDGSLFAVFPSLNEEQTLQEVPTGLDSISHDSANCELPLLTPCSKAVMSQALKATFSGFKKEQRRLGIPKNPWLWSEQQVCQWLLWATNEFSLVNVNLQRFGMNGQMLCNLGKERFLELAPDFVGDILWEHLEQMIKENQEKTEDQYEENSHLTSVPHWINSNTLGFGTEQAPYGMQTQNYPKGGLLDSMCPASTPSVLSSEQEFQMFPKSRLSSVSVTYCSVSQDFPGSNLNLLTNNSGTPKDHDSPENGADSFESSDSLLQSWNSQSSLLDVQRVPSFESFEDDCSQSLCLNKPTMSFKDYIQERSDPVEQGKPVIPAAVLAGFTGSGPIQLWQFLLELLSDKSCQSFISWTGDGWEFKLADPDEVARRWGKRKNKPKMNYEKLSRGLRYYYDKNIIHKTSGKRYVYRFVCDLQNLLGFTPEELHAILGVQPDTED
Method in brief: as §1

SPDEF = target: T9, SPDEF (Homo sapiens, UniProt O95238 1-335)
T9 sequence: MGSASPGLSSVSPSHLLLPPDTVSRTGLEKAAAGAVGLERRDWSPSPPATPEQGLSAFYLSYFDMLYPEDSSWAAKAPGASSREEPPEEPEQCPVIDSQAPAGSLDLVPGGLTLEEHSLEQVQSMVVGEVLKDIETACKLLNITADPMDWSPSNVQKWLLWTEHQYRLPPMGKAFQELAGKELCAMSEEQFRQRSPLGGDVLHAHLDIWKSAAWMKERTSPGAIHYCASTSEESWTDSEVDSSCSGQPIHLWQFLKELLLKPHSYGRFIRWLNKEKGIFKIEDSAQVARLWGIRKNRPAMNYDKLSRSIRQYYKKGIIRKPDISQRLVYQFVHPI
Method in brief: as §1

ELF3 = target: T10, ELF3 (Homo sapiens, UniProt P78545 1-371)
T10 sequence: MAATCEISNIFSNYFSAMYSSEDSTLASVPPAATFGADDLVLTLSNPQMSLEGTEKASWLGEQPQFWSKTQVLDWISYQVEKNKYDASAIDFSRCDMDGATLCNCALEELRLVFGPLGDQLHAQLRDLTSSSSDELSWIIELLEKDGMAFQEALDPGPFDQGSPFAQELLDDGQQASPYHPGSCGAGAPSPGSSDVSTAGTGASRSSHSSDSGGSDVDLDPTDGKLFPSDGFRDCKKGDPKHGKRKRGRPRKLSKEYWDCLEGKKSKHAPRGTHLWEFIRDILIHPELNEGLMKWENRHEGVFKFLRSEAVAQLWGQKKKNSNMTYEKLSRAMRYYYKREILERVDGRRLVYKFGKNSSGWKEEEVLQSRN
Method in brief: as §1

| Sequence | binding signal (ELK1) | binding signal (FEV) | binding signal (ETV2) | binding signal (ELF1) | binding signal (EHF) | binding signal (SPIB) | binding signal (ELK3) | binding signal (ELK4) | binding signal (ETV1) | binding signal (ETV3L) | binding signal (ETS2) | binding signal (SPDEF) | binding signal (ELF3) |
| --- | --- | --- | --- | --- | --- | --- | --- | --- | --- | --- | --- | --- | --- |
| GGCAGC | 1.02 fold enrichment (6-mer frequency, TF over GST control) | 1.02 fold enrichment (6-mer frequency, TF over GST control) | 1.02 fold enrichment (6-mer frequency, TF over GST control) | – | – | – | – | – | – | – | – | – | – |
| CCACCA | 1.04 fold enrichment (6-mer frequency, TF over GST control) | 1.04 fold enrichment (6-mer frequency, TF over GST control) | – | 1.12 fold enrichment (6-mer frequency, TF over GST control) | 1.04 fold enrichment (6-mer frequency, TF over GST control) | 1.08 fold enrichment (6-mer frequency, TF over GST control) | 1.03 fold enrichment (6-mer frequency, TF over GST control) | 1.14 fold enrichment (6-mer frequency, TF over GST control) | 1.02 fold enrichment (6-mer frequency, TF over GST control) | 1.04 fold enrichment (6-mer frequency, TF over GST control) | 1.05 fold enrichment (6-mer frequency, TF over GST control) | 1.01 fold enrichment (6-mer frequency, TF over GST control) | – |
| TGAACG | – | – | 1.02 fold enrichment (6-mer frequency, TF over GST control) | 1.01 fold enrichment (6-mer frequency, TF over GST control) | – | – | 1.06 fold enrichment (6-mer frequency, TF over GST control) | 1.02 fold enrichment (6-mer frequency, TF over GST control) | 1.02 fold enrichment (6-mer frequency, TF over GST control) | – | – | – | 1.16 fold enrichment (6-mer frequency, TF over GST control) |
